Measured potencies and affinities stand elsewhere. A number with no mark means an inactive call. Active and inactive are the calls of the source. No rule for the calls is given here.
Experiment: PAX5 cellular inhibition readout – cell-based, plate reader, dry powder samples, selectivity assay for PAX8 inhibitor project, dose response (AID 743047)
Settings: cell-based PAX5 selectivity counter-screen; series mostly up to 50 µM

SMILES	outcome	activity change, negative = inhibition
O=C(CCCN1C(=O)/C(=C\c2cccc(Br)c2)SC1=S)Nc1ccccn1	inactive	
COc1ccc(-c2cc(C(F)(F)F)nc(S(=O)(=O)CCCC(=O)Nc3cc(C)on3)n2)cc1OC	inactive	
Cc1ccc(-c2csc(NC3OC(=O)c4ccccc43)n2)cc1 (stereo unspecified)	inactive	
O=C(CCCN1C(=O)/C(=C\c2cccc(Br)c2)SC1=S)Nc1cccnc1	inactive	
COc1cccc2sc(N(CCCN(C)C)C(=O)CCS(=O)(=O)c3ccccc3)nc12	inactive	
COc1ccc(S(=O)(=O)Nc2ccc3c(c2)CC(=O)N([C@@H](C)CO)C[C@@H](C)[C@@H](CN(C)Cc2ccc(-c4ccccc4)cc2)O3)cc1	inactive	
N#C[C@H]1N[C@H](CO)[C@@H]1c1ccc(C#Cc2ccccc2F)cc1	inactive	
CC1(C)CC(=O)c2sc(NC(=O)CCS(=O)(=O)c3ccccc3)nc2C1	inactive	
CN(C[C@H]1N[C@@H](CO)[C@@H]1c1ccc(C2=CCCC2)cc1)C(=O)c1cccc(F)c1		243% [at 8 µM]
CC(=O)Nc1ccc(NC(=O)c2nc(S(=O)(=O)Cc3ccccc3)ncc2Cl)cc1	inactive	
O=C1/C(=C/c2ccccc2F)SC(=S)N1CC(=O)N1CCCCC1c1cccnc1 (stereo unspecified)	inactive	
CC(C)(C)c1nnc(NC(=O)CCS(=O)(=O)c2ccccc2)s1	inactive	
C[C@H]1CN([C@@H](C)CO)C(=O)CCCn2nncc2CO[C@@H]1CN(C)C(=O)Nc1ccc(-c2cccs2)cc1	inactive	
C[C@H](CO)N1C[C@H](C)[C@@H](CN(C)Cc2ccc(-c3ccccc3)cc2)Oc2ccc(NC(=O)C3CC3)cc2CC1=O	inactive	
O=C(c1cc(-c2cccs2)on1)N1CCN(C(c2ccccc2)c2ccccc2)CC1	inactive	
Cc1cc(NC(=O)CCCS(=O)(=O)c2nc(-c3cccs3)cc(C(F)(F)F)n2)no1	inactive	
C[C@H](CO)N1C[C@H](C)[C@H](CN(C)C(=O)Nc2ccc(-c3cccs3)cc2)OCc2cnnn2CCCC1=O	inactive	
C[C@@H]1CN([C@H](C)CO)C(=O)CCCn2cc(nn2)CO[C@H]1CN(C)C(=O)Nc1ccc(-c2cccs2)cc1	inactive	
CN(C)CCCN(C(=O)CCOc1ccccc1)c1nc2c(F)cccc2s1	inactive	
N#C[C@H]1[C@@H](c2ccc(C#Cc3cccc(F)c3)cc2)[C@@H](CO)N1C(=O)C1CCCC1	inactive	
CN(C[C@H]1N[C@@H](CO)[C@@H]1c1ccc(C2=CCCC2)cc1)C(=O)c1ccc(F)cc1		225% [at 8 µM]
COCC(=O)N1[C@H](CO)[C@H](c2ccc(-c3cccnc3)cc2)[C@@H]1C#N	inactive	
COc1cc(/C=C2\SC(=S)N(CCC(=O)N3CCCCC3)C2=O)cc(OC)c1OC	inactive	
O=C(CCS(=O)(=O)c1ccccc1)Nc1nc2ccc(F)cc2s1	inactive	
COc1ccc(OC)c2sc(N(CCCN(C)C)C(=O)CCS(=O)(=O)c3ccccc3)nc12	inactive	
Cc1ccc2cccc(NS(=O)(=O)c3ccccc3)c2n1	inactive	

Reference: PubChem BioAssay AID743047 (Broad Institute, 2013)
